Unmarked numbers belong to inactive results.

For 35 molecules, z-score results are on record in PubChem BioAssay.

This assay in a line: basal 3T3-L1 adipocyte mitochondrial potential changes, profiling panel, cell-based, JC-1 fluorescence, 3T3-L1 adipocytes, 24 h, 100 nL compound (AID 1168). Also: test concentration not given here. Conditions: JC-1 mitochondrial fluorescence, higher = more signal, called active from +8 up or from −8 down.
In the case of `Cc1ccc(S(=O)(=O)N2[C@@H](c3ccccc3)C(C(=O)O)=C[C@H]2C(C)(C)C)cc1`, the z-score is -0.465. `C=C1C(=O)C=C2CN(C(=O)c3ccccc3)[C@@](Cc3ccc(F)cc3)(C(=O)OC)[C@@H]12`: the z-score was 3.42. The result for `COC(=O)[C@@]1(Cc2ccc(F)cc2)[C@H]2c3cc(C(=O)N4CCCC4)n(CCc4c[nH]c5cc(F)ccc45)c3C[C@H]2CN1C(=O)c1ccccc1` reads -1.2; that for `CCCCN1CC=CC23O[C@@H]4C=CCCOC(=O)C4[C@H]2C(=O)N(CCO)[C@@H]3C1=O` (stereo not given in full), 0.0409. The result for `Cc1ccc(S[C@]2(C(=O)NC3CC3)CC(=O)N(C3Cc4ccccc4C3)[C@@H]2c2ccc(CO)cc2I)cc1` reads -0.411. In the case of `C=CCOC(=O)[C@H]1[C@@H]2C(=O)O[C@@H](c3ccccc3)[C@@H](c3ccccc3)N2[C@@H](c2ccc(OCCOC(=O)[C@H]3C[C@H]4C(=O)NCC(=O)N4[C@H]3c3cccc(OCCO)c3)cc2)[C@]12C(=O)Nc1ccc(I)cc12`, the z-score is -0.00167. The result for `CC1(C)OB(/C=C\CC(OC(=O)c2ccncc2)c2ccccc2)OC1(C)C` (stereo not given) reads -0.928; that for `CC[C@@H](O[Si](C#C[Si](C(C)C)(C(C)C)C(C)C)(C(C)C)C(C)C)c1cn([C@H](CO)Cc2ccccc2)nn1`, -0.123. With `C=C[C@H](OC)[C@@H](O)c1ccc(OC)c(O)c1`, the z-score was 0.503. Turning to `CC(C)(C)OC(=O)CC[C@@]1(C(N)=O)N=C(c2ccc(OCCCO)cc2)O[C@@H]1c1ccccc1CN=[N+]=[N-]`, the z-score is -0.216.

For `COCCOC(=O)N1C(=O)[C@@]2(c3cc(C#CCNC(N)=O)ccc31)[C@H](c1ccc(O)cc1)N1[C@H](c3ccccc3)[C@H](c3ccccc3)OC(=O)[C@H]1[C@@H]2C(=O)N1CCc2cc(OC)c(OC)cc2C1`, the z-score was -0.338. The result for `COc1cc2c(cc1O)C(C)N(Cc1sc3ccccc3c1Cl)CC2` (stereo not given) reads -0.632. The result for `COCCOC(=O)N1C(=O)[C@@]2(c3cc(C#CCC(C(=O)OC)C(=O)OC)ccc31)[C@H](C(N)=O)[C@H]1C(=O)O[C@H](c3ccccc3)[C@H](c3ccccc3)N1[C@@H]2c1ccccc1OCCO` reads 1.83. With `C[C@H]1C2[C@H](Cc3ccccc3)NC(=O)[C@]23C(=O)N[C@@H](Cc2ccccc2)C(=O)N2CCC[C@H]2C(=O)NC/C=C/CC/C=C/C3[C@@H]2O[C@]12C` (stereo not given in full), the z-score is 0.308. The result for `C[C@@]1([C@@H](NS(=O)(=O)c2cccc3cccnc23)c2ccc(-c3ccccc3)cc2)C[C@H]1C1CCCCC1` reads -0.399. As to `COc1ccc(CCNC(=O)[C@@H]2c3ccccc3C(=O)N(Cc3cc(F)cc(C(F)(F)F)c3)[C@H]2c2ccc(CO)cc2)cc1`, the z-score was 0.17.

Turning to `C=CC[C@H](O)c1ccc(O)c(F)c1`, the z-score is 0.083. The result for `CC(C)N1CC=CC23O[C@@H]4/C=C\CCCOC(=O)C4[C@H]2C(=O)N(C(C)CO)[C@@H]3C1=O` (stereo not given in full) reads -1.54. The result for `C=CCOC(=O)[C@@H]1[C@H]2C(=O)O[C@H](c3ccccc3)[C@H](c3ccccc3)N2[C@H](c2ccc(OCCOC(=O)[C@H]3C[C@H]4C(=O)N[C@@H](CCCCN(C)C)C(=O)N4[C@H]3c3cccc(OCCO)c3)cc2)[C@@]12C(=O)Nc1ccccc12` reads -0.5.

With `COCCOC(=O)N1C(=O)[C@@]2(c3cc(C#CC4=CCCCC4)ccc31)[C@H](C(=O)N1CCCCCCC1)[C@H]1C(=O)O[C@H](c3ccccc3)[C@H](c3ccccc3)N1[C@@H]2c1ccccc1OCCO`, the z-score was 0.992.

Take `CCCCCN1CC=CC23O[C@@H]4/C=C\CCCOC(=O)C4[C@H]2C(=O)N(CCO)[C@@H]3C1=O` (stereo not given in full): the z-score is -0.428. On to `CC(C)N1C(=O)[C@@]2(Cc3ccccc31)c1ccccc1C(=O)N(Cc1ccccc1)[C@H]2c1ccc(CO)cc1`, for which the z-score is -0.0814. As to `C=C(CC1([C@@H](NP(=O)(c2ccccc2)c2ccccc2)[C@H]2C[C@@H]2CCCC)CC1)c1cccc(OC)c1`, the z-score is -0.532. The result for `CC[C@@H](O[Si](C#C[Si](C(C)C)(C(C)C)C(C)C)(C(C)C)C(C)C)c1cn(Cc2cccc(Cl)c2)nn1` reads -0.00161. The result for `COCCCNC(=O)[C@]1(Cc2ccccc2CN=[N+]=[N-])N=C(c2ccc(OCCCO)cc2)O[C@@H]1c1ccccc1N=[N+]=[N-]` reads 1.16; that for `COc1ccc([Si](C)(C)[C@H]2[C@H](CC(=O)N(CCO)Cc3ccccc3)O[C@@]3(C(=O)N(Cc4cccc(N5CCCCC5=O)c4)c4ccccc43)[C@@H]2C)cc1`, 1.65; that for `C=C(/C=C\CNS(=O)(=O)c1ccc(C)cc1)[C@H](O)[C@H]1CCCN1S(=O)(=O)c1ccccc1[N+](=O)[O-]`, -0.955. The result for `[N-]=[N+]=NCc1ccccc1[C@H]1OC(c2ccc(OCCCO)cc2)=N[C@@]1(Cc1ccccc1N=[N+]=[N-])C(N)=O` reads 0.199; that for `C=CCN1C(=O)[C@@]2(O[C@@H](CCO)[C@H]([Si](C)(C)c3ccc(OC)cc3)[C@H]2C)c2cc(N3CCCCC3=O)ccc21`, -0.0545; that for `Cc1ccc(S[C@]2(C(=O)NCc3ccccc3)CC(=O)N(Cc3ccccc3C(F)(F)F)[C@@H]2c2ccc(CO)cc2I)cc1`, -0.841. Regarding `C=C[C@H](C)[C@@H](OC(=O)Nc1ccc(SC)cc1)c1ccc(OCCO)cc1`, the z-score was -0.168. The result for `CN(C)C(=O)[C@]1(CCS(=O)(=O)c2ccccc2)N=C(c2ccc(OCCCO)cc2)O[C@@H]1c1ccccc1CN=[N+]=[N-]` reads -0.197; that for `COC(=O)[C@]1(Cc2ccccc2N=[N+]=[N-])N=C(c2ccc(OCCCO)cc2)O[C@@H]1c1ccccc1CN=[N+]=[N-]`, -1.07; that for `COc1cccc(C)c1NC(=O)O[C@H]1[C@H](OC(=O)Nc2ccccc2)[C@@H](OC(=O)Nc2ccccc2)[C@@H](OC)O[C@@H]1CO`, 1.17.

As for `COCCCNC(=O)[C@@]1(c2ccc([N+](=O)[O-])cc2)CC(=O)N(C2CCCCC2)[C@@H]1c1ccc(CO)cc1I`, the z-score was 0.802.
